Rows were chosen to be rich in hits. Some 2.3% of all compounds tested hit in one or more screens of this group.
p53 PUMA act: mutant p53 pathway reactivation. SW480 PUMA-promoter luciferase. activation, % at 9.98 µM. hit rate 1.5% among 28,000. AID 624151; in the data active means activation above about 52%
ID4 SMM: binders of human ID4 protein | small molecule microarray, Flag-ID4 binding, fluorescence F/B | calls only | hit rate 1.2% among 31,000; call rule not given here;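 further: a binder raises fluorescence above local background on the spot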
Target sequence (P47928 whole entry, looked up): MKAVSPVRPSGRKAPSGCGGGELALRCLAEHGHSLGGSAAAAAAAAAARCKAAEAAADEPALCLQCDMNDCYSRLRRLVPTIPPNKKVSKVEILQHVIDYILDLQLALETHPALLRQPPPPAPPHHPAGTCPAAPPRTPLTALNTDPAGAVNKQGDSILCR
Starred values were filed as active, the others as inactive; i = inactive; . = no result given; + = active, no number.

SMILES	p53 PUMA act	ID4 SMM
Cc1ccccc1NC(=O)c1ccc(C)c(S(=O)(=O)Nc2cc([N+](=O)[O-])ccc2C)c1	0.5	+
C[C@H](CO)N1C[C@H](C)[C@@H](CN(C)C(=O)Nc2ccccc2F)OCc2cnnn2CCCC1=O	11.2	+
Nc1nc(COc2cccc3cccnc23)nc(Nc2ccccc2)n1	47.9	i
COc1ccc2cc(CCC(C)=O)ccc2c1	.	i
CC(C)(C)c1ccc(OCC(=O)NCc2ccco2)c(Br)c1	88.5*	i
O=C(NCCNC(=O)c1ccccc1[N+](=O)[O-])c1ccc(F)cc1	-13.1	i
Cc1c(NC(=S)NCCc2c[nH]c3ccccc23)c(=O)n(-c2ccccc2)n1C	1.6	+
O=C(CSc1nc(O)c(-c2ccccc2)c(=O)[nH]1)N(c1ccccc1)c1ccccc1	-6.7	i
CCOC(=O)c1c(NC(=O)CSc2nnc3ccc4ccccc4n23)sc(C)c1C	-14.4	i
N/C(=N\O)c1ccc(N2CCN(c3ncccc3C(F)(F)F)CC2)nc1	141.8*	i
Cc1cc(I)ccc1NC(=O)Cn1ccc([N+](=O)[O-])n1	35.4	i
CCn1c(SCC(=O)Nc2c(C)cccc2C)nnc1-c1cnccn1	-3.5	+
CC(=O)CCc1ccc(Oc2ccc(C(F)(F)F)cn2)cc1	64.7*	i
Cc1ccc([N+](=O)[O-])c(OCCCSc2ncccn2)c1	66.9*	i
C[C@@H]1CN([C@@H](C)CO)C(=O)CCCn2cc(nn2)CO[C@H]1CN(C)C(=O)c1ccc(N2CCN(C)CC2)cc1	-0.4	+
C[C@H]1CN([C@@H](C)CO)C(=O)CCCn2nncc2CO[C@H]1CN(C)CC1CCCCC1	.	i
Cc1ccc(S(=O)(=O)N[C@@H]2CCCN(Cc3ccc(OCCO)cc3)C2)cc1	.	+
Cn1c(Cc2cccc3ccccc23)nnc1SCC(=O)c1ccc(Cl)cc1	-9.8	i
COc1cc(S(=O)(=O)n2cnc3ccccc32)c(OC)cc1Cl	-1.8	i
NCCCCCNC(=O)[C@H]1C[C@H]2C(=O)NCC(=O)N2[C@H]1c1cccc(OCCO)c1	.	i
Cc1ccc(S(=O)(=O)N[C@@H]2CCCN(Cc3cccc(OCCO)c3)C2)cc1	.	i
CC(C)(C)c1ccc(OCC(=O)Nc2ccccc2C(N)=O)c(Br)c1	85.2*	i
COC(=O)c1ccccc1NC(=O)COc1ccccc1F	43.1	i
COc1cc(CCC(=O)O)cc(OC)c1OC	-2.1	.
CC(=O)c1cccc(NC(=O)NCc2cccnc2)c1	-14.7	i
SMILES	p53 PUMA act	ID4 SMM
O=C(O)c1ccccc1Nc1nc(N2CCOCC2)nc(N2CCOCC2)n1	55.8*	i
NCCCCCCNC(=O)[C@@H]1C[C@@H]2C(=O)N[C@@H](Cc3ccccc3)C(=O)N2[C@@H]1c1ccc(O)cc1	.	+
Cc1sc(NC(=O)COc2ccc(-c3ccccc3)cc2)c(C(N)=O)c1C	6.2	i
CC(=O)Nc1ccc(C(=O)Nc2ccc(OCC(=O)O)cc2)cc1	-4.0	i
CCC(C)C(=O)c1c(O)cc2c(c1O)CC(CC=C(C)C)C(C)(C)O2 (centres undefined)	1.8	i
COC(=O)c1cc(NC(=S)NCc2cccnc2)cc(C(=O)OC)c1	14.2	i
C[C@@H]1O[C@@H](Oc2ccc(-c3coc4cc(O[C@@H]5O[C@@H](C)[C@H](O)[C@@H](O)[C@H]5O)ccc4c3=O)cc2)[C@H](O)[C@H](O)[C@H]1O	-17.4	i
CCc1ccc(-c2nc3cc(NC(=O)COc4ccc([N+](=O)[O-])cc4)ccc3o2)cc1	23.2	i
CO[C@H]1/C=C\O[C@@]2(C)Oc3c(C)c(O)c4c(O)c(c(/C=N\N5CCN(C)CC5)c(O)c4c3C2=O)NC(=O)/C(C)=C\C=C/C(C)[C@H](O)[C@@H](C)[C@@H](O)[C@@H](C)[C@@H](OC(C)=O)[C@@H]1C (some centres undefined)	3.4	.
C[C@@H]1CN([C@H](C)CO)C(=O)CCCn2cc(nn2)CO[C@H]1CN(C)C(=O)c1ccc(N2CCN(C)CC2)cc1	12.4	i
COc1ccccc1Nc1nc(N)nc(CSc2ncccn2)n1	85.7*	i
COCCn1c(SCC(=O)N2CCOCC2)nc2c(c1=O)SC(C)C2 (centres undefined)	5.3	i
O=S(=O)(N[C@@H]1CCCN(Cc2ccc(OCCO)cc2)C1)c1ccccc1	.	i
CC(C(=O)N1CCN(C)CC1)N(c1ccc(Oc2ccccc2)cc1)S(C)(=O)=O (centres undefined)	2.1	i
COC(=O)c1cccc(NC(=O)CN2C(=O)c3ccccc3S2(=O)=O)c1C	-2.3	i
Cc1c(NC(=S)NCc2ccccn2)c(=O)n(-c2ccccc2)n1C	0.5	i

From PubChem
